Beta cell apopt: beta cell apoptosis inhibition; INS-1E cytokine-induced death, ATP luminescence, 48 h; percent of positive-control rescue, neutral wells zero; protection from apoptosis, % (test concentration not listed); actives 0.8% (n = 300,000); AID 435005;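 active = Every replicate reaches about 75%, or at least half do and their mean reaches it too, limit read from the data; inconclusive = At least half of replicates reach the limit but their mean does not; inactive = Under half of replicates reach the limit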;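 also: 0% = cytokine-treated negative control wells and 100% = positive control rescue; higher means more ATP so stronger rescue from cytokine killing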
Shn3 3UTR inh: Schnurri-3 reporter inhibition in Clone20 osteoblasts. Clone20 osteoblast Shn3 3'UTR firefly luciferase, 24 h. inhibition, % at 12.5 µM. actives 0.52% (n = 360,000). AID 588674;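 active = mean inhibition of at least 75% with every replicate also reaching 75%; inconclusive = mean inhibition at least 75% but some replicate below; inactive = mean inhibition below 75%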;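 also: 0% = median of neutral control wells and 100% = pilot-screen positive control compound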
PAX8 reporter: PAX8 transcriptional activity inhibition; RMG-I TPO-luciferase reporter, SteadyGlo, 24 h; inhibition, % at 12.6 µM; actives 1.2% (n = 360,000);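 active = mean replicate inhibition at least 60% with every replicate also reaching 60%; inconclusive = only one of the two criteria is met; inactive = mean below 60% and not all replicates reaching 60%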;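 also: luciferase light reporting Pax8 driven TPO promoter activity; plate controls were median of neutral control wells for no effect and mitoxantrone controls for full effect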
Gli-Sufu block: Gli-Sufu pathway antagonism; Sufu-KO-LIGHT fibroblasts, Gli luciferase reporter luminescence; inhibition, % at 5 µM; actives 0.74% (n = 340,000); AID 588413;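 active = inhibition above about 55%, limit read from the data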;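 also: 0% = DMSO-treated cells and 100% = wells with medium but no cells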
CSC inhib: blocks cancer stem cells. cancer stem cell-like cells viability, luminescence. inhibition, % at 7.5 µM. actives 1.1% (n = 300,000). AID 2717; in the data active = inhibition above about 75%; inconclusive = no clear call, values can overlap the other calls; tested in HMLE shEcad cells
Mdm2 MdmX PPI: human Mdm2/MdmX binding inhibition; SaOS-2 split-luciferase Mdm2/MdmX complementation, luminescence; actives 3% (n = 330,000); inhibition, % at 8 µM;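 active = inhibition of at least 50% at 8 µM in the primary screen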
Target sequence (O15151 whole entry, looked up): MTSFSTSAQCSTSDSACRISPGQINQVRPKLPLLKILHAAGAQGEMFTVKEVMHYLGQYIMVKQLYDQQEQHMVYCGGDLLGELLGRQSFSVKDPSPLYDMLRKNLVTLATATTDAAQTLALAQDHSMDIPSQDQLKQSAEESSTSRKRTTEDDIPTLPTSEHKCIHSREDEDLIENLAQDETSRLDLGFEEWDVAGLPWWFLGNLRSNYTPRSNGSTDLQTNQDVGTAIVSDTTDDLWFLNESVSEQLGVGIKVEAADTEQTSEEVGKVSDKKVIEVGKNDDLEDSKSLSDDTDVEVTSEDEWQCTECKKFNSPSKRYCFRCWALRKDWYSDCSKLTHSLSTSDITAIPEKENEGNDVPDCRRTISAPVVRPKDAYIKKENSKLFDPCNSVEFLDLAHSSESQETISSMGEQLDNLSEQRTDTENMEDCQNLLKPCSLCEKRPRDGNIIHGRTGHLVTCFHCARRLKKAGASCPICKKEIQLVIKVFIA
Target sequence (Q00987 whole entry, looked up): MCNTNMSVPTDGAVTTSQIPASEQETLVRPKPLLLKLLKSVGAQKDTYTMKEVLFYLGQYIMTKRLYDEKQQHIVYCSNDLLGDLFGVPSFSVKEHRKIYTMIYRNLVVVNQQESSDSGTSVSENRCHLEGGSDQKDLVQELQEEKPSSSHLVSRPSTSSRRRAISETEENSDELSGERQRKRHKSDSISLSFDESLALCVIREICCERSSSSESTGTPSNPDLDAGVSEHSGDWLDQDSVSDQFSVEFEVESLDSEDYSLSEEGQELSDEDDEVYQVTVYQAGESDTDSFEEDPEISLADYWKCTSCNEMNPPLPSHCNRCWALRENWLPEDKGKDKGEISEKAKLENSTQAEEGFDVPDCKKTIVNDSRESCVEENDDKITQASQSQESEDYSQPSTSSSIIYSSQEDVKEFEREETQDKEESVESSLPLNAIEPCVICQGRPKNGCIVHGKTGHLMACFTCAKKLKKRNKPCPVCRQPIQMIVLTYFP
Mdm2 MdmX conf: confirmation of human Mdm2/MdmX interaction inhibitors | actives 55% (n = 10,000) | shares compounds with Mdm2 MdmX PPI | Mdm2-MdmX binding, luminescent assay | inhibition, % at 8 µM; in the data active = inhibition above about 40%
Full FLuc ctr: inhibits full-length luciferase, flagging false Mdm2/MdmX hits | AID 504607 | shares compounds with Mdm2 MdmX PPI | SaOS-2 full-length luciferase counterscreen, luminescence | inhibition, % at 8 µM | actives 77% (n = 6,200);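 active = mean inhibition at 8 µM reaching about 37%, which flags the compound as non-specific, limit read from the data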;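 also: p53-null SaOS-2 cells with luciferase driven by a doxycycline-inducible promoter; compound on cells about two nights before reading with doxycycline added after day one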
* hit, by the source's call; u = inconclusive; x = not tested or not shown. A selection: hits, their analogues and other compounds. The true share with any hit is near 4%.

SMILES	Beta cell apopt	Shn3 3UTR inh	PAX8 reporter	Gli-Sufu block	CSC inhib	Mdm2 MdmX PPI	Mdm2 MdmX conf	Full FLuc ctr
COc1ccc(C)c2sc(N(CCN(C)C)C(=O)c3cccc(N4C(=O)CCC4=O)c3)nc12	x	-16.2	7.2	-0.6	-9.7	-13.3	x	x
N=c1n(CCN2CCCCC2)c2ccccc2n1CC(O)c1ccc(Cl)c(Cl)c1 (stereo unspecified)	59.2	6.8	x	6.8	37.2	99.2*	96.2*	55.9*
COc1ccc(CN(C)C[C@@H]2OCCCC[C@@H](C)Oc3ccc(NC(=O)CCC(F)(F)F)cc3C(=O)N([C@@H](C)CO)C[C@H]2C)cc1	x	x	-8.3	x	x	x	x	x
Cc1c(C=O)c(C=O)c(C)n1Cc1ccccc1	x	9.3	x	17.4	44.1	85.9*	86.2*	30.8
Cc1ccc(N2C(=O)c3cccc4c(N5CCN(C)CC5)ccc(c34)C2=O)c2cccnc12	-1.3	x	x	11.7	17.2	66.0*	65.0*	56.5*
CO[C@@H]1CN(C)C(=O)c2ccc(NC(=O)C3CCOCC3)cc2OC[C@H](C)N(C(=O)c2ccccc2)C[C@@H]1C	x	x	-14.4	x	x	x	x	x
Cc1nc2c(C)cccc2cc1C(=O)N/N=C/c1ccc(N(C)C)cc1	-6.1	-20.8	x	-42.3	64.2	50.1*	49.4*	57.2*
Cc1ccc(-c2nc3ncccc3o2)cc1NC(=O)c1sc2ccccc2c1Cl	-1.1	85.3*	x	5.1	70.4	82.9*	26.4	x
Oc1ccc(N=Nc2ccc(Br)cc2)c(O)c1	24.2	-58.1	-27.3	-21.6	91.8*	82.4*	41.2*	98.4*
C[C@H](NC(=O)c1[nH]cnc1C(=O)Nc1ccc(CNC(=O)OC(C)(C)C)cc1)C(=O)OCc1ccccc1	-4.6	35.0	8.1	-12.1	-13.4	80.1*	14.2	x
CN(C)CCCNc1cc(-c2ccccc2)nc2cc(-c3cccc(F)c3)nn12	9.8	-37.5	8.1	x	10.5	63.0*	35.5	50.9*
CCCNC(=O)Nc1ccc2c(c1)C(=O)N(C)C[C@H](OC)[C@@H](C)CN(C(C)=O)[C@H](C)CO2	x	x	1.9	x	x	x	x	x
COc1ccc(S(=O)(=O)N(C)C[C@H]2OCCCC[C@H](C)Oc3ccc(NC(=O)c4ccncc4)cc3C(=O)N([C@@H](C)CO)C[C@@H]2C)cc1	x	x	22.2	x	x	x	x	x
Cc1cccc(C(=O)O/N=C(\N)Cc2ccc([N+](=O)[O-])cc2)c1	-4.0	-2.5	x	-7.8	-15.4	89.4*	55.6*	54.4*
CCOc1cc(CNCCc2ccc(S(N)(=O)=O)cc2)ccc1OCc1ccccc1	33.9	84.2	x	45.7	3.3	x	x	x
CCOC(=O)CNC(=O)c1c(C)nn(C)c1Cl	1.0	7.9	-3.5	-17.5	-1.4	-41.9	x	x
CC1=CC(C)(C)Nc2ccc(OC(=O)CN3C(=O)CCC3=O)cc21	x	31.5	x	6.0	x	55.4*	11.4	x
COc1ccc(Cn2c(=S)[nH]c3cc(C(=O)NCc4cccnc4)ccc3c2=O)cc1	11.3	-8.5	-20.5	6.3	29.4	74.3*	-8.0	x
Cc1ccc(N2C(=O)c3cccc4c([N+](=O)[O-])ccc(c34)C2=O)c2cccnc12	45.5	92.2*	14.6	12.3	63.6	91.8*	59.9*	59.9*
C=C(C)COc1ccc(-c2ncncc2-c2ccc(Br)cc2)c(O)c1	7.0	-8.4	2.0	0.3	6.6	-7.3	x	x
N#Cc1cccc(-c2ccc3c(c2)[C@H]2[C@H](CCN2C(=O)C2CCCCC2)[C@@H](CO)N3)c1	x	x	54.7	x	x	x	x	x
C[C@@H]1CN([C@H](C)CO)C(=O)Cc2cc(NS(=O)(=O)c3cn(C)cn3)ccc2O[C@H]1CN(C)C	x	x	2.8	x	x	x	x	x
C[C@H](CO)N1C[C@H](C)[C@@H](CN(C)C(=O)NC2CCCCC2)OCCCC[C@H](C)Oc2ccc(NC(=O)c3ccccc3)cc2C1=O	x	x	-15.5	x	x	x	x	x
CC(=O)N1CCN(c2nc(C)nc3sc4c(c23)CCC(C)C4)CC1 (stereo unspecified)	4.7	39.1	-11.7	2.6	-6.3	2.2	x	x
CCN(CC)S(=O)(=O)c1ccc2c(c1)nc(CCC(=O)Nc1cccc(C(F)(F)F)c1)n2CC	8.1	16.3	x	3.0	12.3	12.4	x	x
SMILES	Beta cell apopt	Shn3 3UTR inh	PAX8 reporter	Gli-Sufu block	CSC inhib	Mdm2 MdmX PPI	Mdm2 MdmX conf	Full FLuc ctr
COc1cccc(C2C3=C(N=c4s/c(=C\c5ccccc5O)c(=O)n42)c2ccccc2CC3)c1OC (stereo unspecified)	7.1	x	x	x	-10.3	95.4*	50.0*	52.9*
N#Cc1ccc(NC(=O)Nc2ccc(Oc3ccc(NC(=O)Nc4ccc(C#N)cc4)cc3)cc2)cc1	21.2	91.3*	72.7*	16.3	43.9	60.0*	74.3*	35.1
CC(C)=C1Cc2ccccc2C1=O	-2.6	7.3	-6.8	-3.0	-5.2	12.7	x	x
CCN1CCN(Cc2ccc(NC(=O)c3ccc(C)c(NC(=O)c4cccc5[nH]ccc45)c3)cc2C(F)(F)F)CC1	-3.1	49.4	35.9	15.4	4.5	55.3*	24.8	x
CCCCCCCCCCCCCCCC[n+]1ccc(/C=N/O)cc1	123.0*	57.8	94.3*	73.3*	100.2*	96.5*	100.0*	7.5
CC(=O)Nc1nc2ccccc2n1Cc1ccccc1C	-13.3	-19.0	2.7	-16.7	x	79.3*	58.6*	71.0*
C[C@H]1CN([C@@H](C)CO)C(=O)c2cc(NC(=O)C3CC3)ccc2O[C@@H]1CN(C)C(=O)Nc1ccc(F)cc1	x	x	-11.4	x	x	x	x	x
COc1ccc2ccccc2c1/C=N/NC(=O)c1cccc(C)c1	-0.3	x	13.2	5.7	-3.8	4.1	x	x
N#C[C@@H]1[C@@H](c2ccccc2-c2cccc(F)c2)[C@H](CO)N1C(=O)C1CCCCC1	x	x	-35.0	x	x	x	x	x
COc1ccc2sc(-c3ccc(SC)cc3)c(-c3ccc(O)cc3)c2c1	17.0	9.4	2.5	-0.4	107.4*	53.8*	29.4	x
COc1cc(/C=N/Nc2nc(Nc3ccccc3)nc(-n3nc(C)cc3C)n2)cc(OC)c1OC	71.6	53.9	80.3*	14.8	102.4*	68.6*	66.2*	78.1*
CCOc1ccc(NC(=O)c2cc(Cl)nc3ccccc23)cc1	4.3	-89.9	28.2	-6.9	25.8	50.6*	37.8	62.2*
Cc1ccc(C)c(N2CCN(C(=O)C(Cc3ccccc3)n3cccc3)CC2)c1 (stereo unspecified)	-1.8	33.0	12.6	5.7	29.9	50.1*	27.5	x
Cc1ccc(C)c(NC(=O)c2ccccc2NS(=O)(=O)c2cc([N+](=O)[O-])ccc2C)c1	111.6*	59.9	17.1	34.5	97.4*	89.5*	93.5*	40.2*
